{"source": "PubChem BioAssay AID485317", "about": "(Broad Institute, 2010)", "note": "Out of some 290,000 compounds screened, about 11,000 (3.8%) were called active. The sample holds actives, similar compounds and a random draw of the others, so the mix is not that of the screen.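 Rule for the calls: active = mean replicate inhibition above about 79%, with every replicate also reaching it (limit read from the data); inconclusive = only one of the two criteria met; inactive = mean below limit and not every replicate reaching it.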", "data": [{"target": "FAD-linked sulfhydryl oxidase ALR (Homo sapiens) (UniProt P55789)", "sequence (P55789 whole entry, looked up)": "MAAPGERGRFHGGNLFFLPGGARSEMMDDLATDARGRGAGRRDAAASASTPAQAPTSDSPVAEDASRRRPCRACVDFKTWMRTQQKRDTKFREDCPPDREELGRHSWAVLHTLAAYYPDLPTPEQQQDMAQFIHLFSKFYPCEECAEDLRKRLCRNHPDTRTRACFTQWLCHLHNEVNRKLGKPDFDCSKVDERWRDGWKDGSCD", "test": "inhibitors of human ALR sulfhydryl oxidase, primary screen, biochemical, H2O2 detection, HRP-luminol luminescence, single point (AID 485317)", "settings": "purified ALR, DTT oxidation, hits give high values, concentration not given here", "values": [{"smiles": "CCC(c1nnc(SCC(=O)NNC(=O)c2ccccc2)n1Cc1ccccc1)N(C)C", "note": "(centres undefined)", "inhibition": "-1.21% (inactive)"}, {"smiles": "CN(C)C(CNC(=O)CCCOc1ccccc1)c1ccco1", "note": "(centres undefined)", "inhibition": "3.18% (inactive)"}, {"smiles": "COc1cc(OC)cc(-c2c(-c3ccc(F)cc3)c3cc(-c4ccc5cc[nH]c5c4)ccc3n2C)c1", "inhibition": "0.122% (inactive)"}, {"smiles": "Nc1nnnn1CC(=O)N/N=C/c1ccc(-c2cccc(Cl)c2)o1", "inhibition": "-10.4% (inactive)"}, {"smiles": "CCCCN1C(=O)/C(=C2/C=CC=CN2C)SC1=S", "inhibition": "99% (active)"}, {"smiles": "CCOC(=O)c1c(C)[nH]c(C(=O)OCC(=O)N2CCCC2=O)c1C", "inhibition": "1.73% (inactive)"}, {"smiles": "NS(=O)(=O)c1cccc(NC(=O)COC(=O)c2cc([N+](=O)[O-])ccc2N2CCCC2)c1", "inhibition": "-0.799% (inactive)"}, {"smiles": "COc1ccc2c(c1)C=CC1(O2)N(CCO)c2ccccc2C1(C)C", "note": "(centres undefined)", "inhibition": "-8.22% (inactive)"}, {"smiles": "Cc1noc(C)c1NC(=O)Nc1ccc2c(c1)C(=O)N([C@H](C)CO)C[C@H](C)[C@@H](CN(C)S(=O)(=O)c1cn(C)cn1)O2", "inhibition": "-2.52% (inactive)"}, {"smiles": "S=c1[nH]nc(Nc2ccccc2)s1", "inhibition": "98.6% (active)"}, {"smiles": "CCOc1cc(C(=S)N2CCOCC2)ccc1O", "inhibition": "2.75% (inactive)"}, {"smiles": "CCC(CC)NC(=O)/C=C/c1cccc([N+](=O)[O-])c1", "inhibition": "-3% (inactive)"}, {"smiles": "CSc1ccccc1NC(=O)C(C)N1C(=O)c2ccccc2S1(=O)=O", "note": "(centres undefined)", "inhibition": "-4.05% (inactive)"}, {"smiles": "O=C(Nc1ccccc1)Nc1ccccc1C(=O)NCc1ccco1", "inhibition": "-2.76% (inactive)"}, {"smiles": "CCn1nc(C(=O)NNC(=O)C2CSC3(C)CCC(=O)N23)c2ccccc2c1=O", "note": "(centres undefined)", "inhibition": "-0.847% (inactive)"}, {"smiles": "O=c1c2c(nc3n1CCCCC3)sc1c(O)cccc12", "inhibition": "94.5% (active)"}, {"smiles": "Cc1nnsc1C(=O)N/N=C/c1ccccc1Cl", "inhibition": "-1.47% (inactive)"}, {"smiles": "Cc1nc2nc(SCC(=O)c3ccccc3)[nH]c2cc1Br", "inhibition": "-4.01% (inactive)"}, {"smiles": "CCN(CC(=O)NCc1ccc(F)cc1)S(=O)(=O)c1ccc(Cl)s1", "inhibition": "-4.96% (inactive)"}, {"smiles": "COc1ccc(S(=O)(=O)N(C)C[C@@H]2Oc3ccc(NC(=O)Nc4c(C)noc4C)cc3C(=O)N([C@H](C)CO)C[C@@H]2C)cc1", "inhibition": "-1.21% (inactive)"}, {"smiles": "COC(=O)c1[nH]c2ccc(Br)cc2c1NC(=O)Oc1ccccc1", "inhibition": "97.3% (active)"}, {"smiles": "CCCc1cc(=O)[nH]c(SCC(=O)c2c(N)n(CC(C)C)c(=O)n(C)c2=O)n1", "inhibition": "-1.46% (inactive)"}, {"smiles": "Cc1ccccc1Nc1nc(-c2cccnc2)cs1", "inhibition": "11.2% (inactive)"}, {"smiles": "COc1cccc(COC(=O)C2CCN(S(=O)(=O)c3cccs3)CC2)c1OC", "inhibition": "-64% (inactive)"}, {"smiles": "O=C(CC(O)(C(F)(F)F)C(F)(F)F)Nc1ccc(Cl)c(Cl)c1", "inhibition": "31.6% (inactive)"}, {"smiles": "Cc1noc(C)c1COc1ccccc1C(=O)N(C)CC(=O)Nc1cccc(F)c1", "inhibition": "-3.03% (inactive)"}, {"smiles": "CCN(CC)c1ccc2oc(=O)c(C)nc2c1", "inhibition": "96.5% (active)"}, {"smiles": "Cc1cccc(N2CCN(C(c3ccccc3)c3nnnn3CC3CCCO3)CC2)c1C", "note": "(centres undefined)", "inhibition": "-2.29% (inactive)"}, {"smiles": "C/C(CC(=O)Nc1ccc(Cl)cc1)=N\\NC(=O)C(=O)NCCO", "inhibition": "96.1% (active)"}, {"smiles": "CSc1nnc(NC(=O)c2nc(S(=O)(=O)Cc3ccc(C)cc3)ncc2Cl)s1", "inhibition": "8.89% (inactive)"}, {"smiles": "O=C1CCC/C=C/C[C@@H](CC(=O)N(CCO)Cc2ccccc2)C(=O)NC[C@H](c2ccccc2)O1", "inhibition": "0.972% (inactive)"}, {"smiles": "CCCC(=O)N1c2ccc(-c3csc(N)n3)cc2CC1C", "note": "(centres undefined)", "inhibition": "98.9% (active)"}, {"smiles": "N#C/C(=C\\c1ccc(N2CCOCC2)o1)C(=O)N1CCOCC1", "inhibition": "83.6% (active)"}, {"smiles": "COc1ccc(NC(=O)CSc2nc(NS(=O)(=O)c3ccc(C)cc3)cc(=O)[nH]2)cc1", "inhibition": "98.9% (active)"}, {"smiles": "O=[N+]([O-])c1ccc(O)c(/C=N/Nc2ccccc2[N+](=O)[O-])c1", "inhibition": "-10.4% (inactive)"}, {"smiles": "COc1cc(C(=S)NCc2ccccc2)cc(Br)c1O", "inhibition": "88.4% (active)"}, {"smiles": "CCCC(=O)N(CCc1ccccc1)Cc1nc2ccccc2c(=O)[nH]1", "inhibition": "-7.51% (inactive)"}, {"smiles": "Cc1csc(NC(=O)c2ccc(C)s2)n1", "inhibition": "27.4% (inactive)"}, {"smiles": "O=C(CCNC(=O)c1ccc(Br)cc1)Nc1cccc(S(=O)(=O)N2CCCCC2)c1", "inhibition": "-14.1% (inactive)"}, {"smiles": "Cc1ccc(S(=O)(=O)Nc2ccc(F)c(S(=O)(=O)N3CCOCC3)c2)cc1", "inhibition": "-9.01% (inactive)"}, {"smiles": "CCN(CC)CCn1c2c(c(SCC(=O)Nc3nc4ccccc4s3)nc1=O)CCCC2", "inhibition": "98.7% (active)"}, {"smiles": "O=C(NCC1(N2CCCCC2)CCCCC1)c1ccc(NS(=O)(=O)c2ccc(F)cc2)cc1", "inhibition": "7.5% (inactive)"}, {"smiles": "Cc1csc(NC(=O)CSc2nc(=O)n(CCCN(C)C)c3c2CCC3)n1", "inhibition": "-272% (inactive)"}, {"smiles": "CC1CCCN(Cc2nc3c(c(=O)n(C)c(=O)n3C)n2CC(=O)c2ccccc2)C1", "note": "(centres undefined)", "inhibition": "-8.6% (inactive)"}, {"smiles": "COc1ccc(-c2nn(-c3ccccc3)cc2/C=C2/SC(=S)N(CCCC(=O)O)C2=O)c(C)c1", "inhibition": "3% (inactive)"}, {"smiles": "COc1ccc(-c2nc(CS(=O)(=O)CC(=O)NCc3cccc(Br)c3)c(C)o2)cc1", "inhibition": "22.1% (inactive)"}, {"smiles": "Cc1ccc(NC(=O)CSc2nc(CSc3ccc(C)cc3)cc(=O)[nH]2)cc1", "inhibition": "6.9% (inactive)"}, {"smiles": "O=C(CSC1=Nc2ccccc2C2=NC(CC(=O)NCc3ccco3)C(=O)N12)NCc1ccco1", "note": "(centres undefined)", "inhibition": "6.97% (inactive)"}, {"smiles": "CC(C)(C)N1CC(c2nc3ccccc3n2Cc2ccc(F)cc2)CC1=O", "note": "(centres undefined)", "inhibition": "-2.5% (inactive)"}, {"smiles": "O=C(COC(=O)c1ncc(Cl)c(Cl)c1Cl)NNC(=O)c1ccccc1", "inhibition": "8.83% (inactive)"}, {"smiles": "O=C(COC(=O)C1CC2CCCC(C1)C2=O)NC(=O)c1ccccc1", "note": "(centres undefined)", "inhibition": "1.09% (inactive)"}, {"smiles": "COc1ccc(C(=O)Oc2cc(/C=N/NS(=O)(=O)c3ccc(C)cc3)ccc2OC)cc1", "inhibition": "-2.65% (inactive)"}, {"smiles": "Cc1[nH]n(-c2cccc(Cl)c2)c(=O)c1-c1ccc(Cl)cc1", "inhibition": "32.9% (inactive)"}, {"smiles": "CC1(C)CC(=O)C(CC(=O)N2CCC(Cc3ccccc3)CC2)C(=O)C1", "inhibition": "2.75% (inactive)"}, {"smiles": "CCN(CC(=O)Nc1ccccc1C(F)(F)F)C(=O)C1CCN(C(=O)Nc2ccccc2)CC1", "inhibition": "8.41% (inactive)"}, {"smiles": "COc1ccccc1-n1c(SCC(=O)Nc2cccc(C(=O)O)c2)nnc1-c1ccccc1O", "inhibition": "3.17% (inactive)"}, {"smiles": "COc1ccc(C(O)(C2CCCCC2)C(CN2CCCC2)c2ccccc2)cc1", "note": "(centres undefined)", "inhibition": "-2.71% (inactive)"}, {"smiles": "CCOC(=O)C1CCCN(C(=O)CSc2nnc3nc(C)cc(C)n23)C1", "note": "(centres undefined)", "inhibition": "-0.482% (inactive)"}, {"smiles": "CCCS(=O)(=O)Nc1ccc(-c2cn3c(n2)SCC3)cc1", "inhibition": "4.68% (inactive)"}]}]}
